Compound in this test: C#CCNC(=O)CCSSCCC(=O)NCCc1ccc(C=O)c(C=O)c1
In words: lysine labeling ratio R10:1 (500 µM / 50 µM probe), SILAC-ABPP in living cells; higher = lower intrinsic lysine reactivity toward the probe, active = 2 or less. Particulars: HeLa; probe concentrations 500 vs 50 µM. Put shortly: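 Each lysine carries an R value: the filtered median of MS1 peptide ratios of high probe to low probe, with the median then taken over forward and reverse replicates. These came from living SILAC light and heavy HeLa cells in PBS at room temperature labelled with an alkyne-tagged, disulfide-linked lysine probe at 500 µM or 50 µM, in forward and reverse swaps. The lysates were mixed, clicked to biotin-azide, trypsin-digested, captured on neutravidin, released by DTT, alkylated and run by LC-MS/MS on a TIMS-TOF Pro. The highest value allowed is 20.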
Sequence of UniProt P26038 (P26038 whole entry): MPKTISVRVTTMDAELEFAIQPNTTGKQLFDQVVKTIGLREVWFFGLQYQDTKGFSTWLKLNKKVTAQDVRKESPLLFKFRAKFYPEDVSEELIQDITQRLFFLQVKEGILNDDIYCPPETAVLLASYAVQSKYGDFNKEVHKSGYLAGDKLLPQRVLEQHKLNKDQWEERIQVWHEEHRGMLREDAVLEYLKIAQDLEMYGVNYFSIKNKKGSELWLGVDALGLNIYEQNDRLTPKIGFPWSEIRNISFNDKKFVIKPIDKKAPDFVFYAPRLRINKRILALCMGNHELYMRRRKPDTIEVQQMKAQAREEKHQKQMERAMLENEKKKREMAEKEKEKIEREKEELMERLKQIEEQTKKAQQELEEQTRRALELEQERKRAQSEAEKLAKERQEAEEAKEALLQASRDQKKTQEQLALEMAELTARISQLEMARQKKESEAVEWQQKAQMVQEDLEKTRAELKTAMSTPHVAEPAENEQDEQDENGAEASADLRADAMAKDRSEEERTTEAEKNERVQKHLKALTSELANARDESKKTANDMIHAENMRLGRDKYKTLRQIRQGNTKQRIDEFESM
Sequence of UniProt P01893 (P01893 whole entry): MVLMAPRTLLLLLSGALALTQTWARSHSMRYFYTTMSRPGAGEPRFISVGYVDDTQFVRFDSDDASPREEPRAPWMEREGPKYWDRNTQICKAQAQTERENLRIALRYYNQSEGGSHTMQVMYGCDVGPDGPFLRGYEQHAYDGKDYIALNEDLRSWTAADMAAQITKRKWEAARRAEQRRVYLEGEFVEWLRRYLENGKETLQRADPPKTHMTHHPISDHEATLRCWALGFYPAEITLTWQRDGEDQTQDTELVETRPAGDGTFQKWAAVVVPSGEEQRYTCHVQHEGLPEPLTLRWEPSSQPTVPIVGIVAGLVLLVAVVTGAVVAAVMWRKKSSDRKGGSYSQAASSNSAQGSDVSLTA
Sequence of UniProt Q01082 (Q01082 whole entry): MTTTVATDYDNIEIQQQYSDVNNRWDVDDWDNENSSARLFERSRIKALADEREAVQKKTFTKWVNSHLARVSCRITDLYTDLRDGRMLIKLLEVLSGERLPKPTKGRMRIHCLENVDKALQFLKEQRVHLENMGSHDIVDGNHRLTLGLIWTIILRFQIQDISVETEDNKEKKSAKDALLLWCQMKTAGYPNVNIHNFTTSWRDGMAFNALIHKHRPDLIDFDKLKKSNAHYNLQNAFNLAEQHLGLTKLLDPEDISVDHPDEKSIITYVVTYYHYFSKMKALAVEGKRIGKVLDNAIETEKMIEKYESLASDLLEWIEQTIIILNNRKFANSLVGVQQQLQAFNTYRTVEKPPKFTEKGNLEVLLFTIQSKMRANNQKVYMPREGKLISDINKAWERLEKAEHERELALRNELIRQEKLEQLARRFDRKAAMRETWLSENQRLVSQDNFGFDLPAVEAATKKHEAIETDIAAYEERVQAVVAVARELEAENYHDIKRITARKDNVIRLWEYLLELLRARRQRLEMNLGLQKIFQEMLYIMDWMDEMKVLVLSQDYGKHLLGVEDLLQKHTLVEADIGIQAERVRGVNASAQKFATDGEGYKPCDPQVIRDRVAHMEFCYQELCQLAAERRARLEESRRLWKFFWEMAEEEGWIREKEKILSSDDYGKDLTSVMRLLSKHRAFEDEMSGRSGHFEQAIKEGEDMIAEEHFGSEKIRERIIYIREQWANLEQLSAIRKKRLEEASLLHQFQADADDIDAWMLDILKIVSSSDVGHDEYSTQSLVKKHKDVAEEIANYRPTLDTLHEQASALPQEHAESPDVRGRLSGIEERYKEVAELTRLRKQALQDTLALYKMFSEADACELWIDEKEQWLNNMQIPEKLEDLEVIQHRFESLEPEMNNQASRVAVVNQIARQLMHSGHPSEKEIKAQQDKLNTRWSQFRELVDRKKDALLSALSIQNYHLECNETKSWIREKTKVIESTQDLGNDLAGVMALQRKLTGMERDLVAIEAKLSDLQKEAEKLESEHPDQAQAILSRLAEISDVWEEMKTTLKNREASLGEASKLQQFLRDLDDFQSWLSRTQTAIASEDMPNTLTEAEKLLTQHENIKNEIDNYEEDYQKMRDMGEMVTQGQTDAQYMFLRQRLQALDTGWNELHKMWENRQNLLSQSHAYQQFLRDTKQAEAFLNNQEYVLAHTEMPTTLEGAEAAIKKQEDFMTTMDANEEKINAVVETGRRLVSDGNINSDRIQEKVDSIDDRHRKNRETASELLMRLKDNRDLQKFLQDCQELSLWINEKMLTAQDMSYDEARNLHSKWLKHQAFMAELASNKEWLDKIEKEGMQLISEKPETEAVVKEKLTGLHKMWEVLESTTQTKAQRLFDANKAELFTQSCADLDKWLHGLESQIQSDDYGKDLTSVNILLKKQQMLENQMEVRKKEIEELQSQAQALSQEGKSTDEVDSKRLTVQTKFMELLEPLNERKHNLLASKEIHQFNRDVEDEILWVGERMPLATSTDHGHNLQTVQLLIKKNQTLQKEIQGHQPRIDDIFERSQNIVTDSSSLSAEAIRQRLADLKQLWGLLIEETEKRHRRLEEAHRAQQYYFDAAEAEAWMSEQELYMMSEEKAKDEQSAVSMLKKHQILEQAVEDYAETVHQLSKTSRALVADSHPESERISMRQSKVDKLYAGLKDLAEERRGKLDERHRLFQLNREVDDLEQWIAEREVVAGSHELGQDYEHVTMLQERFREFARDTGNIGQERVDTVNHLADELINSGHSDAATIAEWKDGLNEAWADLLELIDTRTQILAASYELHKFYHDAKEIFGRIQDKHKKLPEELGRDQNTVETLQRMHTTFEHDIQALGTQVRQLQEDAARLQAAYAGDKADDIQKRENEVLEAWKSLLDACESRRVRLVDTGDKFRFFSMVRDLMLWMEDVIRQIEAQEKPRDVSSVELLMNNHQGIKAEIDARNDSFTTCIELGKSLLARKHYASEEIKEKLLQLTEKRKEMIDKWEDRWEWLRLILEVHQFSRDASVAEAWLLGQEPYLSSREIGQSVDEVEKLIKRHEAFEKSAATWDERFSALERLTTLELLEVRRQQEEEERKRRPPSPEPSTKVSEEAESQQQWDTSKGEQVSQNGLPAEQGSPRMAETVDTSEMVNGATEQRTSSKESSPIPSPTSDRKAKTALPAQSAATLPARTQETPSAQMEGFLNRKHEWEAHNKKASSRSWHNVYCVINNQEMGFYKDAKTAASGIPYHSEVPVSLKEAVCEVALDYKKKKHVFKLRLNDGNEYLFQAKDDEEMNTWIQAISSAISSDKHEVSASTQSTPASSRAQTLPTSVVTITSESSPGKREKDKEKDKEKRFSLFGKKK
Sequence of UniProt Q8N8S7 (Q8N8S7 whole entry): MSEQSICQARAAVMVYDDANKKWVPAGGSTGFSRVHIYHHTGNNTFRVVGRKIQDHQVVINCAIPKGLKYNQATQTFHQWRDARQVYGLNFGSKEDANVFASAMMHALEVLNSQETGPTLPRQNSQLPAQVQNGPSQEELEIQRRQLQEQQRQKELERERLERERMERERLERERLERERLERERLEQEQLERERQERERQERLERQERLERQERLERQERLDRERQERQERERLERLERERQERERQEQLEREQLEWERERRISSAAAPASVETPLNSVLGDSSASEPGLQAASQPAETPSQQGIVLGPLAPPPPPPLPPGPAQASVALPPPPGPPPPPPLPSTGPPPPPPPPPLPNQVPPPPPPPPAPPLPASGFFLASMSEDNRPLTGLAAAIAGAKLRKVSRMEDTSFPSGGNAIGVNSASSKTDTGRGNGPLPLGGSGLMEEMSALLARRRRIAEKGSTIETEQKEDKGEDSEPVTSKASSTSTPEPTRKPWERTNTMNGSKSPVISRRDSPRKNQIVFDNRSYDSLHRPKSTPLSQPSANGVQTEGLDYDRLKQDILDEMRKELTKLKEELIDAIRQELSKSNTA
Sequence of UniProt P02768 (P02768 whole entry): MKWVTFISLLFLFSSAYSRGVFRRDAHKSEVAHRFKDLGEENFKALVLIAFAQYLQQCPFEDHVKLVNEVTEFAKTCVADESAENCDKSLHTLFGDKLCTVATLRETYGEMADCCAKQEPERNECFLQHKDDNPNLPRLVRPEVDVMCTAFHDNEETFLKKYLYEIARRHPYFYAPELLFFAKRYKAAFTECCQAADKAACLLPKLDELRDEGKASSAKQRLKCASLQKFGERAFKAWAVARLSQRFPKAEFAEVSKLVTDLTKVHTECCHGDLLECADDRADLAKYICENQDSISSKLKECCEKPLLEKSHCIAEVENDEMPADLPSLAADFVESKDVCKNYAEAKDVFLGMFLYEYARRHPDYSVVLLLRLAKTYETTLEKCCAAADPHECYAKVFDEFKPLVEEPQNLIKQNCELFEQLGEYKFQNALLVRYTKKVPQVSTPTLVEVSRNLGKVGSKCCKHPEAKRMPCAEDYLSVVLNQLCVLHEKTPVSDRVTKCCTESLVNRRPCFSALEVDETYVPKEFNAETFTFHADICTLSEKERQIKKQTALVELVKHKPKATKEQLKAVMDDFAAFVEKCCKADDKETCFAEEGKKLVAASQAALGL
Sequence of UniProt P35052 (P35052 whole entry): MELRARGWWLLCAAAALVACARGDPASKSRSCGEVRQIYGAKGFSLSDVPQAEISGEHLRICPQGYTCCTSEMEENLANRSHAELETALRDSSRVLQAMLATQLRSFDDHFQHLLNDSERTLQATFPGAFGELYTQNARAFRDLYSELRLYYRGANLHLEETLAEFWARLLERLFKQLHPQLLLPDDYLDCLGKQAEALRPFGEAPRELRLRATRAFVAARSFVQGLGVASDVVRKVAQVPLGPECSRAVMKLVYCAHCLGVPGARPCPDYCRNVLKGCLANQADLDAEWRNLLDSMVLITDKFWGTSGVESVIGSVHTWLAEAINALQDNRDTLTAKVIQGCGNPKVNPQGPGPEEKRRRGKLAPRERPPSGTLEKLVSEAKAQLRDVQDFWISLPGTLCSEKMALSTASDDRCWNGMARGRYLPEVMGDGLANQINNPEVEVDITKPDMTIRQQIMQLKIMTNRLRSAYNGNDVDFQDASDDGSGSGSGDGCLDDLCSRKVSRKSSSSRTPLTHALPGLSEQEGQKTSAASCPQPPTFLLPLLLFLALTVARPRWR
For the target “EEF2 (lysine site: K407) (UniProt P13639)”, the “lysine labeling ratio R10:1” value was 1.45 (active). As to “PAICS (lysine site: K261) (UniProt P22234)”, the “lysine labeling ratio R10:1” value was 0.93 (active). In the case of “ECE1 (lysine site: K676) (UniProt P42892)” it was 3.15 (inactive); in that of “GPC1 (lysine site: K358) (UniProt P35052)”, 1.32 (active).

In the case of “FBL (lysine site: K131) (UniProt P22087)”, the “lysine labeling ratio R10:1” value is 2.15 (inactive). In the case of UniProt P01893 (lysine site: K210), the “lysine labeling ratio R10:1” value is 2.51 (inactive). In the case of “GPI (lysine site: K440) (UniProt P06744)”, the “lysine labeling ratio R10:1” value is 1.78 (active). In the case of “GAPDH (lysine site: K194) (UniProt P04406)”, the “lysine labeling ratio R10:1” value is 6.75 (inactive). Consider “PABPC1 (lysine site: K157) (UniProt P11940)”, for which the “lysine labeling ratio R10:1” value is 1.38 (active). “TMED9 (lysine site: K95) (UniProt Q9BVK6)”: the “lysine labeling ratio R10:1” value is 4.55 (inactive). As for “PTPRS (lysine site: K379) (UniProt Q13332)”, the “lysine labeling ratio R10:1” value was 2.21 (inactive). In the case of UniProt P02768 (lysine site: K229), the “lysine labeling ratio R10:1” value is 5.69 (inactive).

With “IGF2R (lysine site: K1104) (UniProt P11717)”, the “lysine labeling ratio R10:1” value was 3.26 (inactive).

“MSN (lysine site: K388) (UniProt P26038)”: the “lysine labeling ratio R10:1” value was 1.79 (active). As for “B2M (lysine site: K111) (UniProt P61769)”, the “lysine labeling ratio R10:1” value is 15.6 (inactive). For “HSP90B1 (lysine site: K733) (UniProt P14625)”, the “lysine labeling ratio R10:1” value is 3.26 (inactive).

As to UniProt P60866 (lysine site: K75), the “lysine labeling ratio R10:1” value is 1.91 (active). As to “HSD17B12 (lysine site: K261) (UniProt Q53GQ0)”, the “lysine labeling ratio R10:1” value was 1.88 (active). With “ENAH (lysine site: K559) (UniProt Q8N8S7)”, the “lysine labeling ratio R10:1” value is 2.92 (inactive).

As to “STOM (lysine site: K235) (UniProt P27105)”, the “lysine labeling ratio R10:1” value is 4.28 (inactive). Next, “SEMA3C (lysine site: K247) (UniProt Q99985)”: 4.79 (inactive); “GALNT2 (lysine site: K111) (UniProt Q10471)”: 3.04 (inactive); “LAMP1 (lysine site: K337) (UniProt P11279)”: 6.57 (inactive).

For the target “PLOD2 (lysine site: K89) (UniProt O00469)”, the “lysine labeling ratio R10:1” value is 1.37 (active). Next, “SPTBN1 (lysine site: K714) (UniProt Q01082)”: 2.12 (inactive).

As to CLU (lysine site: K62) (UniProt P10909), the “lysine labeling ratio R10:1” value is 1.13 (active). As to “M6PR (lysine site: K50) (UniProt P20645)”, the “lysine labeling ratio R10:1” value is 2.84 (inactive). Take “CCT8 (lysine site: K20) (UniProt P50990)”: the “lysine labeling ratio R10:1” value was 2.11 (inactive). Consider “PTPRF (lysine site: K612) (UniProt P10586)”, for which the “lysine labeling ratio R10:1” value is 4.74 (inactive).

On to UniProt Q13275 (lysine site: K581), for which the “lysine labeling ratio R10:1” value was 3.3 (inactive).

Take “CD109 (lysine site: K573) (UniProt Q6YHK3)”: the “lysine labeling ratio R10:1” value was 2.8 (inactive). Turning to “PPIB (lysine site: K116) (UniProt P23284)”, the “lysine labeling ratio R10:1” value is 6.61 (inactive).

In the case of UniProt P05787 (lysine site: K352), the “lysine labeling ratio R10:1” value was 9.16 (inactive).

As to “MSN (lysine site: K360) (UniProt P26038)”, the “lysine labeling ratio R10:1” value is 2.83 (inactive). As for “RPL5 (lysine site: K27) (UniProt P46777)”, the “lysine labeling ratio R10:1” value is 1.97 (active). As to “THBS1 (lysine site: K430) (UniProt P07996)”, the “lysine labeling ratio R10:1” value was 3.67 (inactive). “TFRC (lysine site: K205) (UniProt P02786)”: the “lysine labeling ratio R10:1” value was 2.81 (inactive). As for “CACNA2D1 (lysine site: K690) (UniProt P54289)”, the “lysine labeling ratio R10:1” value is 3.51 (inactive). Next, “FLNA (lysine site: K2387) (UniProt P21333)”: 11.9 (inactive); “CTNNA1 (lysine site: K16) (UniProt P35221)”: 3.72 (inactive).

(Values after the supplement of paper PMC11001985.)
